“And” between values parts separate entries of the source, which are not always exact repeats. Equal values may be shown once. Results filed as inconclusive are left out. More than one record can exist for a structure, and the calls need not agree. The source made the active and inactive calls. Unless noted, calls follow the shape of the full dose curve.
Tests used:
[1] = Nuclear factor erythroid 2-related factor 2/antioxidant responsive element (Nrf2/ARE) small molecule agonists: qHTS cell viability counter screen in human keratinocytes (AID 1919968; active = well fitted curve in the direction sought with a large enough effect in the repeat runs; an effect the other way counts as inactive or inconclusive; also: nearly all actives have a fitted effect of over 55% in size; also: potency is read from the fitted curve at half-maximal effect)
How it was run: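 Cells of the KeratinoSens line were plated at 1,500 per well and left for 5 h before compound transfer from DMSO stocks. After a 23 h incubation (37 C, 5% CO2), CellTiter-Fluor was added. Signal was taken as fluorescence intensity 1 h later.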

[2] = Nuclear factor erythroid 2-related factor 2/antioxidant responsive element (Nrf2/ARE) small molecule agonists: luciferase reporter gene qHTS assay in human keratinocytes (AID 1919969); also: nearly all actives have a fitted effect of over 35% in size; also: potency is read from the fitted curve at half-maximal effect
[3] = target: KiSS-1 receptor (Homo sapiens) (UniProt Q969F8); experiment: Human kisspeptin (KISS1R) small molecule agonists, calcium flux assay in KISS1R-HEK293 cells (AID 1920064; active = well fitted curve in the direction sought with a large enough effect in the repeat runs; an effect the other way counts as inactive or inconclusive)
KiSS-1 receptor (Homo sapiens), sequence (Q969F8 whole entry, looked up): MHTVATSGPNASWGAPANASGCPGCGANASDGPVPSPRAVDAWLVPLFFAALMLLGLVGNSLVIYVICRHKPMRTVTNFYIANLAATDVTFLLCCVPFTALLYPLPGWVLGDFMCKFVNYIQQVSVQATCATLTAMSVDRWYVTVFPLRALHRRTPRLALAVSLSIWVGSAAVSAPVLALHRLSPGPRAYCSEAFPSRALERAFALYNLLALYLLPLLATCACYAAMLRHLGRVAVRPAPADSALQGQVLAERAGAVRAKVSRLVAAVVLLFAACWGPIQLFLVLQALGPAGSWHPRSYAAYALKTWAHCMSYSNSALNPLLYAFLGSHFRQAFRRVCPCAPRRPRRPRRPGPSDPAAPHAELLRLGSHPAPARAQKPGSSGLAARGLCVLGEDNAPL
How it was run: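 Cell line: HEK293, stable human KISS1R. Dye loading 1 h at 37 C after 18 h culture. Read: kinetic fluorescence, 480/540 nm, 3 min at 1 s intervals.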

[4] = G protein-coupled receptor (GPCR) small molecule agonists, calcium flux assay: HEK293 wild type cell line counter screen (AID 1920065)
How it was run: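 Tox21 10K compounds, 15 concentrations each in triplicate, pin-transferred in DMSO onto dye-loaded cells; kinetic read at 480/540 nm for 3 min, 1 s intervals.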

[5] = p53 small molecule agonists, cell-based qHTS assay with human liver microsomes (AID 1963577);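 also: p53 response element beta-lactamase reporter cells with liver microsomes plus NADPH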
How it was run: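 Metabolically competent format: test substances, human liver microsomes and NADPH (both 0.5 mg/mL final) incubated with p53RE-bla cells 16 h at 37 C. Beta-lactamase reporter signal then quantified by fluorescence.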

[6] = p53 small molecule agonists, cell-based qHTS assay with rat liver microsomes (AID 1963578)
How it was run: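 Each plate received p53RE-bla cells, then compound, then rat liver microsomes and NADPH (both 0.5 mg/mL final). Plates were held 16 h at 37 C, and beta-lactamase activity was detected with LiveBLAzer over 2 h.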

[7] = p53 small molecule agonists, cell-based qHTS assay with human liver microsomes: qHTS cell viability counter screen (AID 1963579); also: nearly all actives have a fitted effect of over 45% in size; also: potency is read from the fitted curve at half-maximal effect
How it was run: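 Tox21 library compounds, delivered from DMSO stocks, were tested on p53RE-bla cells together with 0.5 mg/mL human liver microsomes and 0.5 mg/mL NADPH (final) over 16 h at 37 C; CellTiter-Glo luminescence served as the cytotoxicity measure.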

[8] = p53 small molecule agonists, cell-based qHTS assay with rat liver microsomes: qHTS cell viability counter screen (AID 1963580); also: nearly all actives have a fitted effect of over 45% in size
How it was run: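 After the beta-lactamase ratio was read, CellTiter-Glo was added to the same wells and luminescence measured at 30 min; cells had been treated 16 h at 37 C with compounds, rat liver microsomes and NADPH (0.5 mg/mL final each).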

[9] = p53 small molecule agonists, cell-based qHTS assay: qHTS cell viability counter screen (AID 1963581); also: nearly all actives have a fitted effect of over 45% in size
How it was run: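 ATP content measured by luminescence in HCT-116 p53RE-bla cells treated 16 h at 37 C, same wells as the reporter screen.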

[10] = p53 small molecule agonists, cell-based qHTS assay (AID 1963582; active = well fitted activation curve with a large enough effect in the signal ratio in the repeat runs, not every such curve was filed as active; the % refers to the signal ratio)
How it was run: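 16 h compound exposure (37 C) of p53 response element–bla cells, preceded by 5 h recovery at 37 C/5% CO2; read-out via LiveBLAzer B/G FRET substrate, 2 h RT, fluorescence intensity.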

[11] = target: 5-hydroxytryptamine receptor 2A (Homo sapiens) (UniProt P28223); experiment: 5-hydroxytryptamine receptor 2A (HTR2A) small molecule antagonists, cell-based qHTS assay (AID 1963586); also: nearly all actives have a fitted effect of over 45% in size
5-hydroxytryptamine receptor 2A (Homo sapiens), sequence (P28223 whole entry, looked up): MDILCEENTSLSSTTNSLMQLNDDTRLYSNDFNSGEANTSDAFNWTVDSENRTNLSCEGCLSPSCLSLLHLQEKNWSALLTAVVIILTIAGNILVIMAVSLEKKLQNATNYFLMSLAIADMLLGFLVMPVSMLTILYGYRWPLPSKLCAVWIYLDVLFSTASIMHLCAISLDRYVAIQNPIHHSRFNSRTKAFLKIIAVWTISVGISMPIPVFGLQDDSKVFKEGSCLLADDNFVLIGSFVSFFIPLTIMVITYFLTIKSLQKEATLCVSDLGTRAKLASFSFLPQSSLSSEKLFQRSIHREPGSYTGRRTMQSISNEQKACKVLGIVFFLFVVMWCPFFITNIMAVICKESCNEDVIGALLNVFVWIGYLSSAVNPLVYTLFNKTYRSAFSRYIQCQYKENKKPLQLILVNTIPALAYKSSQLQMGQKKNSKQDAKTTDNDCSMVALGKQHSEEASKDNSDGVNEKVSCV
How it was run: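 CHO cells stably expressing human HTR2A were plated for 18 h at 37 C, then loaded with calcium dye for 1 h. Compounds were preincubated 5 min at room temperature before DOI (4 nM solution) was added. Kinetic fluorescence was read for 3 min.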

[12] = target: 5-hydroxytryptamine receptor 2A (Homo sapiens) (UniProt P28223); experiment: 5-hydroxytryptamine receptor 2A (HTR2A) small molecule agonists, cell-based qHTS assay (AID 1963587); also: nearly all actives have a fitted effect of over 30% in size; also: potency is read from the fitted curve at half-maximal effect
How it was run: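 CHO cells stably expressing human HTR2A, plated 18 h, loaded with calcium dye 1 h at 37 C. Agonist mode: compounds added and intracellular calcium fluorescence recorded kinetically for 2 min at 1 sec intervals.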

[13] = target: Muscarinic acetylcholine receptor M1 (Homo sapiens) (UniProt P11229); experiment: Cholinergic receptor muscarinic 1 (CHRM1) small molecule antagonists, cell-based qHTS assay (AID 1963588); also: nearly all actives have a fitted effect of over 40% in size
Muscarinic acetylcholine receptor M1 (Homo sapiens), sequence (P11229 whole entry, looked up): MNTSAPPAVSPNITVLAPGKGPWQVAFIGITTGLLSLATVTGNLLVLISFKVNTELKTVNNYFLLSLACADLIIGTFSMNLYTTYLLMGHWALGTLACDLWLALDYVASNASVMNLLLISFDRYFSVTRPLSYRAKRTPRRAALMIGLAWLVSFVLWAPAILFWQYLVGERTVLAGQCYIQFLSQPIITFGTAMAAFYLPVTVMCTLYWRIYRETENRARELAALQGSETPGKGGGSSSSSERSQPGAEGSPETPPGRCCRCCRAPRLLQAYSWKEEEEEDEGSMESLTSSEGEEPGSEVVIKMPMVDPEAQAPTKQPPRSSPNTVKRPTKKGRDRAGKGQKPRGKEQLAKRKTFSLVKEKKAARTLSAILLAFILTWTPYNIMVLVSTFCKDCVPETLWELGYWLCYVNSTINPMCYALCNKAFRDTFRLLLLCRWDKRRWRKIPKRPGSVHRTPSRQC
How it was run: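 Compounds were tested at 15 concentrations in three independent runs. Dye-loaded CHRM1-CHO cells were exposed 5 min at room temperature before stimulation by acetylcholine added at 50nM. Intracellular calcium was read kinetically on FDSS for 3 min.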

[14] = target: Muscarinic acetylcholine receptor M1 (Homo sapiens) (UniProt P11229); experiment: Cholinergic receptor muscarinic 1 (CHRM1) small molecule agonists, cell-based qHTS assay (AID 1963589); also: nearly all actives have a fitted effect of over 35% in size; also: potency is read from the fitted curve at half-maximal effect
How it was run: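 Homogeneous fluorescence calcium flux, agonist mode. Human M1-expressing CHO cells; compound dosed at 15 concentrations, three independent runs; signal sampled every 1 sec.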

[15] = cAMP Responsive Elements (CRE) small molecule agonists, cell-based qHTS assay (AID 1963590)
How it was run: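 HEK 293T cells stably bearing CRE-bla were plated at 2,000 cells per well and rested 18 h. Compounds, positive controls or DMSO were added for 3 h at 37 C. LiveBLAzer B/G substrate was then loaded for 2 h at room temperature.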

[16] = cAMP Responsive Elements (CRE) small molecule antagonists, cell-based qHTS assay (AID 1963591; active = well fitted inhibition curve with a large enough effect in the signal ratio in the repeat runs, not every such curve was filed as active; the % refers to the signal ratio)
How it was run: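 First, CRE-bla HEK293T cells settled 18 h at 37 C. Next, compound and 0.25 uM final NKH477 were applied for 3 h. Last, LiveBLAzer B/G substrate was loaded for 2 h at room temperature.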

[17] = target: Beta-2 adrenergic receptor (Homo sapiens) (UniProt P07550); experiment: Adrenergic beta2 receptor (ADRB2) small molecule agonists, cell-based qHTS assay (AID 1963593);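 also: CHO cells stably overexpressing human ADRB2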
Beta-2 adrenergic receptor (Homo sapiens), sequence (P07550 whole entry, looked up): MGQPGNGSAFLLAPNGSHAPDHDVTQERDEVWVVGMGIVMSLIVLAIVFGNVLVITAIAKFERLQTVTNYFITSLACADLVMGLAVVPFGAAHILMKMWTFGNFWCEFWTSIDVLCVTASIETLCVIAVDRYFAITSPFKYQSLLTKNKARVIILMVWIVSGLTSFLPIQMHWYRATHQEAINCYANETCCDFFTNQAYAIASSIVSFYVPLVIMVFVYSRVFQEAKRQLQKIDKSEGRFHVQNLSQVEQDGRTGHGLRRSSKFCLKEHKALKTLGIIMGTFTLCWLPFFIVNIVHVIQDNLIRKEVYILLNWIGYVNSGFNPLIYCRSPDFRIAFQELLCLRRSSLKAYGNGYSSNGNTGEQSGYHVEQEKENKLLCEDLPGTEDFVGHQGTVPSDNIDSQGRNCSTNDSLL
How it was run: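 CHO cells stably over-expressing ADRB2 were plated overnight at 37C, then dosed with compounds plus a stimulation mix containing 100uM IBMX and 25uM Ro-20-1724 for 0.5hr at room temperature. cAMP was measured by HTRF competition, 1hr.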

[18] = target: D(2) dopamine receptor (Homo sapiens) (UniProt P14416); experiment: Dopamine D2 receptor (DRD2) small molecule agonists, cell-based qHTS assay (AID 1963594); also: nearly all actives have a fitted effect of over 35% in size
D(2) dopamine receptor (Homo sapiens), sequence (P14416 whole entry, looked up): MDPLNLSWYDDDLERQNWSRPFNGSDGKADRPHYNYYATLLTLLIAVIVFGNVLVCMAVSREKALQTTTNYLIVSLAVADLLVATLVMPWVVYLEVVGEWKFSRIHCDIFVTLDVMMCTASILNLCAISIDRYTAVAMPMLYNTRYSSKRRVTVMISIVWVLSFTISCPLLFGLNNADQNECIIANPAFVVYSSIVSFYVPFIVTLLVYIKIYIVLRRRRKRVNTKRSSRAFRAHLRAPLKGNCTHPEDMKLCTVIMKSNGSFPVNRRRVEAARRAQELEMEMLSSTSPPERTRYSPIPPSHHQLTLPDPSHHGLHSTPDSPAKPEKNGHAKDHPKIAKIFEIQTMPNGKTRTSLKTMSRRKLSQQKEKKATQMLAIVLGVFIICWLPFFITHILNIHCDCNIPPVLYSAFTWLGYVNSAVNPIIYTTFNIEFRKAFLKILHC
How it was run: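 HEK293 cells stably expressing human DRD2, pre-treated with PDE inhibitor Ro20-1724 (0.1 mM final) and compound 10 min at room temperature, then stimulated with NKH477 (200nM […]) for 30 min. cAMP read by HTRF (665/620 nm).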

[19] = target: D(2) dopamine receptor (Homo sapiens) (UniProt P14416); experiment: Dopamine D2 receptor (DRD2) small molecule antagonists, cell-based qHTS assay (AID 1963595; active = well fitted inhibition curve with a large enough effect in the signal ratio in the repeat runs, with a control signal flat; the % refers to the signal ratio)
How it was run: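 HEK293 cells stably expressing DRD2 were preincubated with 0.1 mM Ro20-1724, then with compound for 10 min at room temperature. Cells were stimulated with 200 nM NKH477 plus 12 nM quinpirole for 30 min, and cAMP was read by HTRF.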

[20] = target: Beta-2 adrenergic receptor (Homo sapiens) (UniProt P07550); experiment: Adrenergic beta2 receptor (ADRB2) small molecule antagonists, cell-based qHTS assay (AID 1963592); also: series mostly up to about 92 µM; nearly all actives have a fitted effect of over 50% in size
How it was run: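 Assay format: CHO-ADRB2 cells, 18-20hr seeding at 37C/5% CO2, then compound plus 1nM isoproterenol agonist mix for 0.5hr RT. Homogeneous time-resolved fluorescence cAMP detection after 1hr, expressed as 665/615 nm ratio.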

Measured: Potency

O=S(=O)(O)CO
not listed: [20]
inactive: all other assays above

Cc1ccc(C(C)c2ccc(C)c(C)c2)cc1C
not listed: [14]
inactive: all other assays above

Cc1ccc(C)o1
not listed: [17]
inactive: all other assays above

O[C@@H]([C@H](O)[C@H](O)CBr)[C@H](O)CBr
not listed: [12]
inactive: all other assays above

C[C@H]1C[C@H](O)c2ccsc2S1(=O)=O
not listed: [12] | [14]
inactive: all other assays above

O=C(O)CNc1ccccc1
not listed: [18]
inactive: all other assays above

CC(C)(C)c1cc(C(C)(C)C)c(O)c(C(C)(C)C)c1
active: [2] 30.6 µM | [12] 5.49 µM
inactive and 48.6 µM (active): [1]
not listed: [10]
inactive: all other assays above

CCOC(=O)c1ccc(O)c(O)c1
not listed: [17]
inactive: all other assays above

CC(C[N+](C)(C)C)OC(N)=O (stereo unspecified)
active: [14] 2.39 µM
not listed: [15] | [18]
inactive: all other assays above

N#[N+]c1ccc2c(S(=O)(=O)[O-])cccc2c1O
not listed: [17]
inactive: all other assays above

NS(=O)(=O)c1ccc(N2CCCCS2(=O)=O)cc1
not listed: [12] | [20]
inactive: all other assays above

C=C(C)C(=O)NCCCN(C)C
not listed: [17]
inactive: all other assays above

C[C@]12CC[C@H]3[C@@H](CCC4=CC(=O)CC[C@@]43C)[C@@H]1CC[C@@H]2C(=O)CO
not listed: [15] | [16]
inactive: all other assays above

O=C(O)/C=C/c1ccccc1
not listed: [10] | [12]
inactive: all other assays above

CC(CCC(=O)O)C(=O)O (stereo unspecified)
not listed: [14] | [16]
inactive: all other assays above

COc1ccc2cc(C=O)ccc2c1
not listed: [17] | [18]
inactive: all other assays above

NC(=O)c1cccc([N+](=O)[O-])c1
not listed: [13] | [17]
inactive: all other assays above

O=CC1CC1
not listed: [10] | [19]
inactive: all other assays above

CCOC(=O)CC(C(C)=O)C(C)=O
inactive: all assays above

O=C(O)c1cccnc1C(=O)O
not listed: [16]
inactive: all other assays above

CC(=O)Nc1ccc(C)cc1
not listed: [10] | [16] | [17]
inactive: all other assays above

c1ccc2c(c1)Oc1ccccc1S2
not listed: [13] | [17]
inactive: all other assays above

CCCCCCCCOCCC#N
not listed: [17]
inactive: all other assays above

NS(=O)(=O)c1cc2c(cc1Cl)NC(C1CC3C=CC1C3)NS2(=O)=O (stereo unspecified)
active: [7] 3.97 µM
not listed: [17]
inactive: all other assays above

O=C(O)CSCC(=O)NC1CCSC1=O (stereo unspecified)
not listed: [20]
inactive: all other assays above

C=CC(=O)O[C@H]1C[C@@H]2CC[C@@]1(C)C2(C)C
not listed: [16]
inactive: all other assays above

O=[Si]=O
not listed: [20]
inactive: all other assays above

C=CCCCCCCCCCCCC
active: [14] 0.245 µM
not listed: [13]
inactive: all other assays above

— PubChem BioAssay (Tox21)
